The record followed here is PubChem BioAssay.

Molecules are shown by their SMILES. Unmarked numbers belong to inactive results. How the calls were made is not given here.

The subject of the experiment is Aerobactin synthetase IucA (Klebsiella pneumoniae hvKP1). Put plainly: IucA enzyme inhibition, primary screen, biochemical, Spectrum library (AID 1346200).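 Further: 100% = wells without compound and 0% = wells lacking enzyme.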 As to conditions: malachite green pyrophosphate, A620, at 8 µM, active compounds read low.
For the compound `COc1ccc2c(c1)[C@@]1(C)CCC(=O)C[C@@H]1CC2`, the activity remaining was 118%.

For `c1ccc(CC2=NCCN2)cc1`, the activity remaining was 118%.

Turning to `COc1ccc(-c2cc(=O)c3c(O)cc(OC)c(OC)c3o2)c(OC)c1`, the activity remaining was 94.3%.

Take `NCC1CCC(C(=O)O)CC1` (stereo not given): the activity remaining is 102%.

Regarding `CC1(C)C(=O)C=C[C@@]2(C)C1CC(=O)[C@@]1(C)C3=CC(=O)O[C@@H](c4ccoc4)[C@]3(C)CCC12` (stereo not given in full), the activity remaining is 107%.

As for `O=C1C(=O)c2ccccc2C(O)=C1C1CCC(c2ccc(Cl)cc2)CC1` (stereo not given), the activity remaining is 101%.

In the case of `NC(=O)c1ccc[n+]([C@@H]2O[C@H](COP(=O)([O-])OP(=O)(O)OC[C@H]3O[C@@H](n4cnc5c(N)ncnc54)[C@H](O)[C@@H]3O)[C@@H](O)[C@H]2O)c1`, the activity remaining was 108%.

For `C=C(NC(=O)C(=C)NC(=O)c1csc(C2=NC3c4csc(n4)C4NC(=O)c5csc(n5)C(C(C)(O)C(C)O)NC(=O)C5CSC(=N5)C(=CC)NC(=O)C(C(C)O)NC(=O)c5csc(n5)C3(CC2)NC(=O)C(C)NC(=O)C(=C)NC(=O)C(C)NC(=O)C(C(C)CC)NC2C=Cc3c(C(C)O)cc(nc3C2O)C(=O)OC4C)n1)C(N)=O` (stereo not given), the activity remaining was 121%.

Take `CC(=O)O[C@H]1CC[C@@]2(C)C(CC[C@]3(C)C2C(=O)C=C2C4[C@@H](C)[C@H](C)CC[C@]4(C(=O)O)CC[C@]23C)C1(C)C` (stereo not given in full): the activity remaining is 113%.

Turning to `CC[C@H](C)C(=O)O[C@H]1C[C@@H](C)C=C2C=C[C@H](C)[C@H](CC[C@@H]3C[C@@H](O)CC(=O)O3)[C@H]21`, the activity remaining is 119%.
